Screens (PubChem)
Most compounds without a hit are left out; they make up all but 4% or so of the library.
Mtb bLac sens: beta-lactam sensitization of Mtb H37Rv. M. tuberculosis H37Rv growth with meropenem, percent inhibition. inhibition, % at 25 µM. actives 0.27% (n = 330,000); call rule not given here;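 also: growth measured after seven days incubation then overnight dye step; 0% = bacteria only wells and 100% = bacteria with antibiotic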
Mtb FBA inh: inhibitors of M. tuberculosis fructose-bisphosphate aldolase. purified M. tuberculosis FBA, fluorescence read-out. inhibition, % at 1 µM. actives 2.3% (n = 360,000). AID 588726; in the data active = inhibition above about 27%;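 also: 0% = vehicle and 100% = reference inhibitor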
Rv3671c inh: Rv3671c (M. tuberculosis) protease inhibition; P9WHR9; actives 0.048% (n = 320,000); inhibition, % at 5.96 µM; AID 2606; in the data active = inhibition above about 38%;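 also: extracellular domain of Rv3671c used as enzyme; 0% = enzyme with DMSO and 100% = no enzyme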
Mtb UGM inh: Mtb UDP-galactopyranose mutase inhibition | P9WIQ1 | purified UGM, fluorescence polarization probe displacement | inhibition, % at 10 µM | actives 0.06% (n = 320,000); in the data active = inhibition above about 10%, passing the limit was not always enough; inconclusive = no clear call, values can overlap the other calls
Target sequence (P9WIQ1 whole entry, looked up): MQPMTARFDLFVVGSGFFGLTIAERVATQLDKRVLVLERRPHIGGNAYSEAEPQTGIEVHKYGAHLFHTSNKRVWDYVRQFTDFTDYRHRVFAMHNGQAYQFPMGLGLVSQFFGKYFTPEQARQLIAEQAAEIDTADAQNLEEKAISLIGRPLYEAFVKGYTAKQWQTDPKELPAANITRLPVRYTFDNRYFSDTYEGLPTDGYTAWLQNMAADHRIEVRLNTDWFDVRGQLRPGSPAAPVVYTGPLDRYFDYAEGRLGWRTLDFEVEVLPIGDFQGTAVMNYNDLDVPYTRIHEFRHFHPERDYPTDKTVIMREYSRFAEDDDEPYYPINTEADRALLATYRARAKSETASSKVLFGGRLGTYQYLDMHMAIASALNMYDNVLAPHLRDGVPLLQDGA
GDH-TPI counter: GDH-TPI coupled enzyme inhibition counter-screen; GDH-TPI coupled enzyme counterscreen, NADH absorbance; inhibition, % at 4.8 µM; actives 1.2% (n = 360,000); AID 588335; in the data active = inhibition above about 30%;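 also: 0% = DMSO wells and 100% = wells lacking the enzyme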
RecA splice inh: blocks M. tuberculosis RecA intein splicing; P9WHJ3; cell-free RecA intein splicing, fluorescence; inhibition, % (concentration not given with the values); actives 0.75% (n = 290,000); in the data active = inhibition above about 30%; inconclusive = no clear call, values can overlap the other calls;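 also: 0% = vehicle wells and 100% = reference inhibitor control wells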
An asterisk follows results filed as active; i = inactive; ? = inconclusive; nt = no result given; + = active, no number.

SMILES | Mtb bLac sens | Mtb FBA inh | Rv3671c inh | Mtb UGM inh | GDH-TPI counter | RecA splice inh
COc1cc2cc(Oc3ccc4ccc(=O)oc4c3)c(=O)oc2cc1OC(=O)C=C(C)C | -1.0 | nt | 1.1 | -2.4 | nt | -81.3
CCOc1ccccc1NC(=O)c1cc(C(=O)c2cc(Br)ccc2O)coc1=N | 5.2 | 3.8 | -80.6 | -0.7 | 31.1* | -1.1
O=S(=O)(c1ccccc1)N1CCN(C(=S)Nc2ccccc2Cl)CC1 | 0.2 | 3.0 | -2.5 | -3.3 | -5.5 | 1.9
Cn1c(Sc2ccc(Cl)cc2)c(C=O)c2ccccc21 | 0.0 | 1.9 | -9.4 | 0.7 | 8.6 | 19.4
O=C(N/N=C/C=C/c1ccccc1)c1ccncc1 | 98.0 | 2.2 | -9.4 | 0.7 | 37.4* | 0.0
CC(C)[C@H](NC(=O)C1CCN(S(=O)(=O)c2ccc(F)cc2)CC1)C(=O)NCc1ccco1 | -3.8 | 1.6 | 1.6 | -0.6 | 5.0 | 2.8
C[C@@H]1CN([C@H](C)CO)C(=O)c2c(c3ccccc3n2C)-c2ccccc2CO[C@H]1CN(C)C(=O)NC1CCCCC1 | nt | 1.3 | nt | nt | 2.1 | nt
Nc1ccc(C(=O)Nc2ccc3nc(-c4cccnc4)[nH]c3c2)cc1 | -2.1 | -4.0 | 11.3 | 0.2 | 36.7* | 0.4
CC1(C(=O)NS(=O)(=O)c2ccc(Br)cc2)CCN1C(=O)CCC1CCCC1 (stereo not drawn) | nt | 5.3 | nt | nt | 10.6 | nt
Nc1ncc(-c2ccc([N+](=O)[O-])cc2)cn1 | ? | -0.6 | -18.5 | -1.9 | 54.3* | 0.8
O=C(c1ccc(Cl)cc1)C1CCCN(C(=O)c2csnn2)C1 (stereo not drawn) | -0.1 | -0.9 | 2.1 | -1.6 | 5.0 | 1.9
Cc1cccc(Nc2ncc3c(n2)CC(C)CC3=O)c1 (stereo not drawn) | -0.6 | 4.2 | 2.0 | -0.7 | 36.1* | 2.1
CCS(=O)(=O)Nc1ccc(C2=NN(C(=O)c3ccco3)C(c3ccco3)C2)cc1 (stereo not drawn) | 40.4 | 1.0 | -2.1 | nt | 23.7 | 3.4
CC(=O)N1CCN(C(=O)COC(=O)COc2ccc(C#N)cc2)CC1 | -0.9 | -1.7 | 2.6 | 0.9 | 3.6 | -1.9
C=C1C(=O)OC2CC(C)C3C=CC(=O)C3(C)C(O)C12 (stereo not drawn) | nt | 3.7 | nt | nt | -0.5 | nt
COC(=O)C(C(C)=O)C1=C/C(=N\S(=O)(=O)c2ccc(C)cc2)c2ccccc2C1=O (stereo not drawn) | 0.2 | 3.4 | -17.0 | 2.0 | 2.4 | 17.5
O=C(O)CCN1C(=O)/C(=C\c2cccc(OCC(=O)Nc3ccc(Cl)cc3)c2)SC1=S | -3.9 | -13.2 | -22.6 | -1.5 | 7.6 | 13.4
CN(C)c1ccc(/C=N/NC(=O)c2cnc3ccccc3c2)cc1 | 3.6 | -1.9 | 8.7 | 3.1 | 32.4* | 11.5
COCCCNC(=O)c1c(N)n(-c2ccccc2)c2nc3ccccc3nc12 | 73.2 | + | -13.6 | 4.2 | 12.6 | i
NS(=O)(=O)c1ccc(N/N=C/c2ccc(C(=O)O)cc2)c([N+](=O)[O-])c1 | -3.8 | -19.7 | -1.3 | 1.3 | 66.7* | 0.7
COCCn1c(-c2ccccc2)nc(=S)c2c1CC(C)(C)OC2 | 23.4 | -3.1 | -6.1 | 0.2 | 36.9* | -4.0
Cc1ccc(/C(O)=C2/C(=O)C(=O)N(Cc3cccnc3)C2c2ccccn2)cc1 (stereo not drawn) | -10.6 | 3.2 | 2.2 | 0.8 | 38.5* | nt
CC1=CCC(C(=O)O)C(C(=O)Nc2ccc(-c3nc4ccc(C)cc4s3)cc2)C1 (stereo not drawn) | 5.0 | 190.4* | -15.5 | -0.8 | 37.4* | 5.4
CC(C)CCNC(=O)C(c1ccc(O)cc1)N(Cc1ccco1)C(=O)CCC(=O)Nc1nccs1 (stereo not drawn) | -1.2 | 0.5 | 7.8 | 3.9 | -6.8 | -0.3
CCC(C)NC(=O)c1c(N)n(Cc2ccc3c(c2)OCO3)c2nc3ccccc3nc12 (stereo not drawn) | 46.1 | 20.2 | -10.6 | 0.9 | 20.4 | 41.4*
SMILES | Mtb bLac sens | Mtb FBA inh | Rv3671c inh | Mtb UGM inh | GDH-TPI counter | RecA splice inh
O=C(CNC(=O)OCc1ccccc1)OC(c1ccccc1)c1ccccc1 | nt | 4.5 | nt | nt | 11.2 | nt
O=C(OCC(=O)N(CCc1ccccc1)Cc1ccccc1)c1ccc(F)c(S(=O)(=O)N2CCOCC2)c1 | nt | 3.4 | nt | nt | 11.0 | nt
COC1=CC2(O)CCCC2=CC1=O (stereo not drawn) | -3.1 | 150.4* | 1.4 | -2.4 | 0.5 | 2.8
CCCCc1cc(=O)oc2c(CN3CCN(C)CC3)c(O)ccc12 | -5.3 | + | -2.3 | -0.3 | 21.3 | -137.2
Nc1ccc(-c2nc3ncccc3o2)cc1 | 3.9 | + | -5.1 | 0.1 | 42.7* | -0.7
Cc1cccc(Nc2ccccc2C(=O)OCC(=O)N2CCOCC2)c1C | 9.0 | 2.4 | 1.1 | -1.7 | 3.2 | -2.0
COc1ccc(C(=O)c2oc3ccccc3c2NC(C)=O)cc1 | 10.8 | -0.3 | -19.4 | 1.0 | 32.9* | -4.5
Cc1ccc(C(=O)O/N=C\c2ccc(N3CCCCC3)c([N+](=O)[O-])c2)cc1 | 95.9 | -0.6 | 8.2 | 0.4 | 39.8* | 0.5
CC1Nc2ncnc(N3CCc4ccccc4C3)c2N(Cc2ccc(Br)cc2)C1=O (stereo not drawn) | 3.0 | 0.0 | -18.2 | -3.9 | 4.3 | 35.0*
CC[C@@H](CO)NC(=O)[C@@H]1C=C2c3cccc4[nH]cc(c34)C[C@H]2N(C)C1 | nt | 128.4* | nt | nt | -6.3 | nt
COc1ccc(CNC(=O)Cn2cc(C)c(=O)[nH]c2=O)cc1 | nt | -0.3 | nt | nt | -4.5 | nt
CCN(CC(=O)Nc1ccc2c(c1)OCCO2)S(=O)(=O)c1ccc(C)cc1 | -7.9 | -2.6 | 5.6 | 0.1 | 3.7 | 3.9
O=C(CCN1C(=O)/C(=C/c2ccco2)SC1=S)Nc1ccc(C(=O)O)c(O)c1 | 27.0 | 1.6 | -18.8 | 1.2 | 4.1 | 26.8
Cc1cc(O)ccc1Nc1nc(-c2cccnc2)cs1 | -2.7 | 0.7 | nt | 0.4 | 17.4 | 2.0
NC(=O)c1ccccc1N/C=C/C(=O)c1ccc(F)cc1 | nt | 20.0 | nt | nt | 19.8 | -6.4
CCOC(=O)Cc1c(C)c2c(O)cc(O)cc2oc1=O | -7.5 | 121.0* | -0.8 | 0.6 | 18.8 | -135.0
CCc1cc(=O)oc2c3c(cc(OCC(=O)NCCCC(=O)O)c12)OC(C)(C)CC3 | -1.6 | + | 7.4 | 1.5 | 11.3 | -0.5
O=C1C2C3C=CC(C3)C2C(=O)N1CCN1CCN(S(=O)(=O)c2ccc3ccccc3c2)CC1 (stereo not drawn) | -8.2 | -6.4 | 7.9 | 10.0* | 12.8 | -0.8
Cc1ccc(C(=O)N/N=C/c2cc(Br)ccc2O)cn1 | 1.7 | 4.3 | 5.4 | -1.4 | 17.4 | nt
C#CCn1c(O)c(N=NC(=O)C(O)c2ccccc2)c2ccccc21 (stereo not drawn) | -5.6 | -0.2 | 1.3 | 1.9 | 31.2* | 1.7
CCCCn1c(N)c(N(CCOC)C(=O)c2ccc3c(c2)OCCO3)c(=O)[nH]c1=O | -3.5 | -1.4 | -0.8 | -0.7 | -3.2 | 1.0
CN1c2ccccc2C(C)(C)C12C=Nc1c(cc(N3CCOCC3)c3ccccc13)O2 (stereo not drawn) | nt | -10.6 | nt | nt | 8.4 | 45.7*
Cc1ccc(S(=O)(=O)N2CCCCC2)cc1NC(=O)C1CCC1 | 2.1 | 2.1 | -2.2 | 1.6 | -4.8 | nt
N#Cc1c(C#N)c(-c2ccccc2)n(-c2ccccc2)c1N | 11.3 | 26.9 | -2.8 | 0.6 | -4.8 | 2.3
